Bioassay records: PubChem, Buhrlage Lab, Dana-Farber Cancer Institute and Novartis Institutes for BioMedical Research (Cambridge, Mass)
USP7 inh = inhibitors of human USP7 deubiquitinase | Ubiquitin carboxyl-terminal hydrolase 7 (Homo sapiens), Q93009 | purified USP7, Ub-rhodamine cleavage fluorescence | inhibition, % at 20 µM | hit rate 0.3% among 47,000
USP30 block = inhibitors of human USP30 deubiquitinase; inhibition, % at 25 µM; hit rate 5.3% among 47,000; purified USP30, Ub-rhodamine cleavage fluorescence; Ubiquitin carboxyl-terminal hydrolase 30 (Homo sapiens), Q70CQ3
USP8 inh = inhibitors of human USP8 deubiquitinase | purified USP8, Ub-rhodamine cleavage fluorescence, 30 min | inhibition, % at 20 µM | hit rate 4.2% among 47,000 | AID 1645853, 2021
USP10 block = inhibitors of human USP10 deubiquitinase. hit rate 1.1% among 47,000. inhibition, % at 20 µM. purified USP10, Ub-rhodamine fluorescence, 60 min
USP17 block = inhibitors of human USP17 deubiquitinase | inhibition, % at 50 µM | hit rate 6.5% among 47,000 | purified USP17, Ub-rhodamine cleavage fluorescence, 3 h | AID 1645855, 2021
Target sequence (A8MUK1 whole entry, looked up): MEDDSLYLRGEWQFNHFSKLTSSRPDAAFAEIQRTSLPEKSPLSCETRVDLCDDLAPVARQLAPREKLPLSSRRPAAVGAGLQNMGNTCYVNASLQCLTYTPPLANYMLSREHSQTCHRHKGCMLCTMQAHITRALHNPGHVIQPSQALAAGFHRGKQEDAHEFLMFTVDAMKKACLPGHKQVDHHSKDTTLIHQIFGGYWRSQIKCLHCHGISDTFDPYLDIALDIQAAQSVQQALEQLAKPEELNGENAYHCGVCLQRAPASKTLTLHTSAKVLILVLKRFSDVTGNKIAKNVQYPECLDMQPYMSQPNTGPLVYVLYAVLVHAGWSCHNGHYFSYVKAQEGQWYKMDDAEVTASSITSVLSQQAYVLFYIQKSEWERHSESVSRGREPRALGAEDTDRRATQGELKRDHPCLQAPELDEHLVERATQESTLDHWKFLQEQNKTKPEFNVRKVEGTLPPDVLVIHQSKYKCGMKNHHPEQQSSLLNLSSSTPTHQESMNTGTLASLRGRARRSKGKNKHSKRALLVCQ
USP28 inh = inhibitors of human USP28 deubiquitinase; Ubiquitin carboxyl-terminal hydrolase 28 (Homo sapiens), Q96RU2; purified USP28, Ub-rhodamine cleavage fluorescence, 30 min; inhibition, % at 25 µM; hit rate 3% among 47,000
The depositor's hits bear a star; x = not tested or not shown. The list is not random: actives were taken first. Their share in the collection is about 13%. Cut-off read from the data, not from the text of the source: active = inhibition above about 30%; inactive = the rest.

SMILES | USP7 inh | USP30 block | USP8 inh | USP10 block | USP17 block | USP28 inh
CC(C)(C)c1cc2n(n1)CCN(S(=O)(=O)c1ccc(F)cc1)C2 | -10 | 12 | 10 | 0 | 14 | -1
CCCCCn1c(CCNC(=O)c2ccco2)nc2ccccc21 | -135 | -4 | -2 | -2 | 0 | -1
CCOc1ccccc1NC(=O)Cn1c(-c2ccc3c(c2)OCO3)cn(-c2ccc(OC)cc2)c1=O | -5 | 28 | -8 | 8 | 52* | 1
CCc1cc2c(=O)[nH]c(Cc3ccc(OC)cc3)nc2s1 | 2 | 40* | 35* | 9 | 58* | 11
CC1CCCN(C(=O)C2CCN(c3cc(N4CCCCC4)ncn3)CC2)C1 (centres undefined) | -4 | -18 | -3 | -5 | -7 | 10
Cc1ccc(C2CC(c3ccccc3)N(C(=O)C(C)C)c3ncnn32)cc1 (centres undefined) | 0 | 40* | 5 | 2 | 13 | 13
O=C(CCc1nnc2n(Cc3ccc(Cl)cc3)c(=O)c3ccccc3n12)N1CCN(c2ccccc2)CC1 | -4 | 18 | -6 | 3 | -5 | 2
COc1ccc(CCN2C[C@@]34CN(C(=O)c5cccnc5)C[C@@H](C[C@@H]3S2(=O)=O)O4)cc1 | 0 | 4 | 3 | 0 | 0 | -8
O=C(COC(=O)C1(c2ccc(Cl)cc2)CCCC1)c1ccc2c(c1)OCCO2 | 2 | -21 | 0 | 4 | -15 | -7
CCCN1C=NS(=O)(=O)c2cc(C(=O)Nc3ccc(OC)c(Cl)c3)ccc21 | 0 | 19 | 0 | 9 | 51* | 8
Fc1ccc(-c2cc3n(c2)CCc2cc4c(cc2-3)OCO4)cc1 | -19 | -234 | 47* | -4 | -23 | -31
O=C(NCc1cnc(C2CCCCO2)nc1)c1ccn[nH]1 (centres undefined) | 0 | 6 | -8 | -1 | 0 | -1
Cc1cc(C)c(NC(=O)Cc2c(C)nc3c(-c4ccccc4)c(C)nn3c2C)c(C)c1 | 6 | 35* | -59 | 11 | 22 | 18
Cc1ccc(S(=O)(=O)N2CCCCC2C(=O)Nc2nc3ccc(S(C)(=O)=O)cc3s2)cc1 (centres undefined) | 6 | -8 | -99 | -2 | -19 | 8
COc1ccc(C(=O)Nc2cnc(N3CCCCC3)nc2)cc1 | -15 | -31 | -12 | -6 | -13 | 38*
COc1ccccc1C(=O)NCc1nc2ccccc2n1Cc1cc(C)ccc1C | -16 | 71* | -3 | 5 | 67* | -7
COc1ccc(-c2nn(-c3ccccc3)cc2C(=O)N2CCN(CCN3CCCC3)CC2)cc1 | -4 | -44 | -13 | -9 | 2 | -26
Cc1c(C(=O)O)oc2c1/C(=N\O)CCC2 | 2 | -3 | -2 | -1 | -14 | -3
NC(=O)N1CCCCCC1C1CCN(c2ncnc3ccsc23)CC1 (centres undefined) | 4 | 32* | 2 | 1 | 24 | 15
Cn1c(SCC(=O)c2ccc3c(c2)OCCCO3)nnc1-c1ccc2ccccc2c1 | 4 | 49* | -4 | 20 | 27 | 31*
COc1ccc(-n2c(=O)c3ccc(C(=O)NCCc4ccccc4)cc3n(CC(=O)NCc3ccco3)c2=O)cc1 | -15 | -12 | 6 | 44* | 60* | 15
Cc1ccc(NC(=O)N2CCN(c3cnn4c(C5CC5)nnc4c3)CC2)cc1 | 0 | 2 | -2 | 3 | -1 | 18
COc1cccc(CNc2nc3c(S(=O)(=O)c4ccc(F)cc4)nnn3c3ccccc23)c1 | 6 | 13 | 9 | 1 | x | 2
Cc1cc(N2CCN(c3ncccn3)CC2)nc2ccc(NC(=O)C3CC3)cc12 | -6 | 7 | -12 | 0 | 24 | 30
Cc1nn(-c2ccc(Cl)cc2)c2[nH]c(=O)c(CNCc3ccco3)cc12 | -1 | -389 | 44* | -5 | -74 | -85
O=C(N[C@@H]1[C@@H](c2ccccc2)[C@@H](CO)N2CCCC[C@H]12)N1CCOCC1 | -23 | -351 | -45 | -6 | -92 | -113
